# Source: PubChem
# LASV entry inh: inhibitors of Lassa virus binding or cell entry | Lassa virus pseudotype entry inhibition, cell reporter | Potency, µM (titrated, usually from 37.9 µM), without a hit: at the highest dose activity change, negative = inhibition, actives largely listed as inhibitors | 300,000 tested, 1.2% active | AID 540256; calls by dose curve; tested in HEK293 cells; note: potency is the fitted concentration of half-maximal effect; nearly all actives have a fitted effect of over 50% in size
# HCMV antiviral: inhibitors of human cytomegalovirus. activity change, negative = inhibition, % at 57.5 µM. HFF cells, HCMV-luciferase reporter, 72 h; stronger effect = lower value. 410,000 tested, 4.5% active; in the data active = activity change below about -60%; inconclusive = no clear call, values can overlap the other calls; inactive = above about -39%
#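 Two compound doses tested in HFFs infected with HCMV-luciferase, MOI 1 PFU/cell, 72 h at 37C. Lysate luminescence read with OneGlo; data normalized against buffer-only and 10uM Salinomycin inhibitor controls.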
# FMDV inh: foot and mouth disease virus antiviral activity | Potency, µM (doses to about 57.9 µM), for inactives: top-dose activity change, negative = inhibition, actives largely listed as inhibitors | FMDV antiviral cell-based qHTS | AID 1159524 | 410,000 tested, 1.2% active; calls by dose curve; tested in HEK293T cells; note: read-out not given here; potency is the fitted concentration of half-maximal effect; nearly all actives have a fitted effect of over 45% in size
# Marburg entry inh: inhibitors of Marburg virus binding or cell entry; Marburg virus pseudotyped entry inhibition, cell reporter; Potency, µM (doses to about 37.8 µM), inactives show at the top dose activity change, negative = inhibition, most hits filed as inhibitors; 300,000 tested, 1.8% active; AID 540276; calls by dose curve; tested in HEK293 cells; note: potency is the fitted concentration of half-maximal effect
# * hit, by the source's call; ? = inconclusive; nt = no result given; [ ] = remark or other dose. A selection: hits, their analogues and other compounds. The true share with any hit is near 6.2%. % is set by controls: 0 for no effect and ±100 for the full control effect.
SMILES,LASV entry inh,HCMV antiviral,FMDV inh,Marburg entry inh
Cc1ccccc1CS(=O)(=O)Cc1ccc(C(=O)NCc2ccco2)o1,-18.0%,-25.7,-26.4%,16.1%
COc1ccc(NC(=O)CSCC(=O)Nc2nnc(C)s2)cc1,12.9%,-17.5,-22.9%,-1.9%
Cc1ccc([N+](=O)[O-])cc1Nc1nc(N2CCOCC2)nc(N2CCOCC2)n1,20.6%[46.1 µM],-69.6*,-21.3%,?
CCN1C(=O)C(=Cc2cccc(OC)c2Oc2ccc([N+](=O)[O-])cc2[N+](=O)[O-])SC1=S,?,-6.0,12.6µM*,?
CCCCn1c(N)c(N(CC(C)C)C(=O)C2CC(=O)N(c3ccc(C)cc3)C2)c(=O)[nH]c1=O (stereo not drawn),1.1%,-88.7*,-17.0%,-9.5%[46.1 µM]
CC1CN(Cc2cc(=O)oc3cc(O)ccc23)CC(C)O1 (stereo not drawn),5.1%[46.1 µM],-6.0,-20.7%,6.7%[46.1 µM]
Cc1nc2c3ccccc3n(CCN3CCCCC3)c2s1,nt,nt,nt,-6.4%
COC(=O)c1ccc2c(c1)C(C)(C)C(/C=C/c1ccccc1O)=[N+]2C,?,-104.1*,7.94µM*,?
COc1ccc(-c2noc(C(C)NC(=O)c3ccco3)n2)cc1 (stereo not drawn),23.7%[46.1 µM],-23.7,-3.7%,1.7%[46.1 µM]
Cc1coc2c(C)c3oc(=O)c(CC(=O)NCc4ccccc4)c(C)c3cc12,-7.6%[46.1 µM],-14.5,7.7%,-8.9%[46.1 µM]
Cc1nnc(SCc2cccc([N+](=O)[O-])c2)[nH]c1=O,-4.4%[46.1 µM],-81.5*,-8.2%,21.2%[46.1 µM]
O=C(Nc1sc2c(c1C(=O)O)CCC2)c1ccccc1,?,84.2,22.2%,7.3µM*
Cc1sc2ncnc(N/N=C/c3cccc(O)c3)c2c1C,27.5%,?,-5.0%,3.16µM*
NC(=Nc1ccccc1)NC(=O)c1nc(Cl)c(N)nc1N,?,nt,17.3%,?
NS(=O)(=O)c1ccc(CCNC(=O)CN2CCN(c3cccc(Cl)c3)CC2)cc1,-18.2%,-88.5*,?,?
NC(=S)N/N=C/c1ccc(-c2cccc([N+](=O)[O-])c2)o1,-1.8%,-19.3,-6.4%,-26.2%
Cc1[nH]c2ccc(Cl)cc2c1C1=CCNCC1,nt,nt,-5.9%,nt
Cc1ccc(NC(=O)CSc2nc3ccc(NC(=O)c4ccco4)cc3s2)cc1,3.5%[46.1 µM],-62.4*,-20.9%,1.7%[46.1 µM]
CN1C/C(=C/c2ccsc2)C(=O)/C(=C/c2ccsc2)C1,?,-85.7*,28.2µM*,5.01µM*
COc1cc2c(cc1OC)C(COc1ccc3c(C)cc(=O)oc3c1)N(C(=O)c1cccc(OC)c1OC)CC2 (stereo not drawn),2.82µM*,9.9,-30.0%,-5.4%[46.1 µM]
C=CCNC(=S)NNc1nc2c(c(=O)[nH]1)C1(CCCC1)Cc1ccccc1-2,nt,1.5,26.2%,nt
O=C1C2=C(Nc3ccccc3SC2c2ccc(C(F)(F)F)cc2)c2ccccc21 (stereo not drawn),?,-99.1*,?,?
C/C(=C1/SC(N2CCCC2)=NC1=O)c1ccc(Br)cc1,4.47µM*,-4.9,-28.9%,4.47µM*
COc1ccc(S(=O)(=O)N2CCOCC2)cc1NC(=O)CN1CCCC1,22.8%,-9.4,-11.1%,?
Cn1cnnc1SCC(=O)c1c(N)n(Cc2ccccc2)c(=O)n(C)c1=O,0.3%,-64.3*,3.7%,-10.4%[46.1 µM]
SMILES,LASV entry inh,HCMV antiviral,FMDV inh,Marburg entry inh
Cc1ccc(N(CC(=O)N/N=C/c2cccs2)S(C)(=O)=O)cc1,2.2%,6.5,45.8%,?
CO/N=C/NC(=O)N1OC[C@@H]2COc3ccc4ccccc4c3[C@@H]21,9.1%,1.5,-10.0%,-10.1%
COc1ccc(CCNC(=O)c2cc(=O)[nH]c3ccccc23)cc1,nt,-21.7,3.2%,?
Nc1ccc(N2CCCCC2)c2nonc12,nt,-67.3*,23.1%,nt
Cc1ccc(C)c(N2CCN(C(=O)C3CCN(c4nnc(N5CCCC5=O)s4)CC3)CC2)c1,?,-30.5,25.1µM*,?
COc1ccc(-c2csc(NC(=O)C3CCN(C(=O)c4ccc(F)cc4)CC3)n2)cc1OC,15.8µM*,nt,35.5µM*,?
Cn1c(Cl)c(/C=N/OC(=O)C2CC2)c2ccccc21,12.3%[46.1 µM],?,4.0%,2.4%[46.1 µM]
CSc1ccc(CN(C)C(=O)c2cccc(S(=O)(=O)NCc3ccccc3)c2)cc1,nt,?,-17.7%,nt
O=C(NCCc1ccccc1)c1cc2ccccc2oc1=O,nt,-103.0*,12.1%,nt
FC(F)(F)c1ccc(CN2C[C@@H]3C(c4ccc(C(F)(F)F)cc4)C4(c5cccnc5)CC3(C4)[C@H]2c2ccccc2)cc1 (stereo partly drawn),nt,-72.8*,?,nt
COc1ccc(NC(=O)N(C)C[C@H]2OCc3cnnn3CCCC(=O)N([C@@H](C)CO)C[C@H]2C)cc1,nt,-4.4,-16.4%,nt
O=[N+]([O-])c1cccc(/C=N/Nc2cc(N3CCOCC3)ncn2)c1,nt,-28.7,8.5%,nt
C/C(=N\Nc1ncc(Cl)cc1Cl)c1ccccn1,?,nt,5.62µM*,0.891µM*
CCC/C=N/NC(=O)CNC(=O)c1ccccc1Cl,5.8%[46.1 µM],-67.9*,3.6%,4.7%[46.1 µM]
C[n+]1c2n(c3ccccc31)N=C(c1cc(C(C)(C)C)c(O)c(C(C)(C)C)c1)CS2,?,-100.7*,14.1µM*,11.2µM*
CC(C)CCOc1ccc(Cn2c(=O)sc3ccccc32)cc1,-3.8%[46.1 µM],4.1,-1.8%,7.2%[46.1 µM]
CCCn1nnc(NC(=O)/C=C/c2ccccc2)n1,-22.9%,30.8,41.3%,24.8%[46.1 µM]
CC[C@@H](C)[C@H](NC(=O)Cc1c(C)c2c(cc(C)c3c(C)c(C)oc32)oc1=O)C(=O)O,7.9%[46.1 µM],16.0,-10.5%,?
COc1ccc(S(=O)(=O)N2CCOCC2)cc1NC(=O)CN1CCC(Cc2ccccc2)CC1,10µM*,-66.2*,-16.2%,?
CCc1nc2c(OCc3c(C)noc3C)cccn2c1N(C=O)Cc1ccc(OC)cc1,nt,2.9,-11.0%,nt
O=C(O)c1cccc(N/N=C/c2cccnc2)c1,?,42.6,12.6µM*,?
O=S(=O)(CCN1CCCCC1)CCS(=O)(=O)CCN1CCCCC1,0.7%[46.1 µM],-35.4,2.5%,0.4%[46.1 µM]
Cc1ccc(-n2nnnc2Sc2nc([N+](=O)[O-])nn2C)cc1C,-21.7%,-16.9,0.0%,-20.5%
Cc1ccc(NS(=O)(=O)c2cc(Br)cc3c2N(C(=O)C2CC2)CC3)cc1C,?,-75.2*,-51.4%,nt
COc1ccc(-c2nonc2NC(=O)c2oc3ccccc3c2C)cc1OC,nt,-25.7,-13.3%,nt
SMILES,LASV entry inh,HCMV antiviral,FMDV inh,Marburg entry inh
CCN1CCN(c2ccc(NC(=O)c3ccc([N+](=O)[O-])o3)cc2Cl)CC1,?,-96.3*,44.2%,?
O=C(c1ccccc1)c1ccc(OCCn2cnc3ccccc3c2=O)cc1,25.1µM*,33.3,?,-14.0%
CCN(CC)S(=O)(=O)c1cccc(C(=O)N/N=C(\C)c2ccc(O)cc2O)c1,?,-94.7*,-6.6%,7.94µM*
FC(F)(F)c1ccc(CN2C[C@@H]3C(c4ccccc4)C4(c5cccnc5)CC3(C4)[C@H]2c2ccccc2)cc1 (stereo partly drawn),nt,-26.1,?,nt
COC(=O)C1=C(C)N(Cc2ccc(C)cc2)C(=O)/C1=C\c1cc(OC)c(OC)c(OC)c1,?,66.8,20µM*,?
COc1ccc(-n2nc3cc(C)c(NC(=O)c4cccnc4)cc3n2)cc1,-4.0%,-3.4,5.2%,-24.3%
Cc1ccc(CNC(=O)CSCc2nc(-c3ccc(Cl)cc3)oc2C)cc1,10.1%[46.1 µM],-4.8,-21.9%,18.0%[46.1 µM]
CC(C)C(=O)N1CCN(c2ccccc2NC(=O)COc2ccc(C3CCCCC3)cc2)CC1,-12.0%,nt,?,7.94µM*
CCc1nc(NCCCN2CCOCC2)c2oc3ccccc3c2n1,-0.7%,-11.9,-12.5%,6.3%
